PubChem BioAssay (NCI)
About 83,000 compounds went through this panel and 20% of them were active in at least one assay; those are over-represented in the sample as a whole.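 Single-dose data. Exposure time 48 hours. Values below 10 considered active.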 The source made the active and inactive calls.

Legend:
Test in all cases: NCI-60 one-dose screen, 48 h (100 = growth as untreated, 0 = no growth, -100 = all killed)
SK-MEL-2 melanoma = conditions: 10 µM unless noted
EKVX NSCLC = conditions: 10 µM unless noted
SN12C renal = conditions: 10 µM unless noted
UO-31 renal = conditions: 10 µM unless noted
ACHN renal = conditions: 10 µM unless noted
CAKI-1 renal = conditions: 10 µM
A498 renal = conditions: 10 µM unless noted
CCRF-CEM leukemia = conditions: 10 µM unless noted
MOLT-4 leukemia = conditions: 10 µM unless noted
SR leukemia = conditions: 10 µM unless noted
RPMI-8226 leukemia = conditions: 10 µM unless noted
OVCAR-8 ovarian = conditions: 10 µM unless noted
OVCAR-5 ovarian = conditions: 10 µM unless noted
OVCAR-4 ovarian = conditions: 10 µM unless noted
SK-OV-3 ovarian = conditions: 10 µM unless noted
IGROV1 ovarian = conditions: 10 µM unless noted
OVCAR-3 ovarian = conditions: 10 µM unless noted
NCI/ADR-RES ovarian = conditions: 10 µM unless noted
HS 578T breast = conditions: 10 µM unless noted

Measured: growth

O=C1C(Cl)=C(Nc2ccccc2)C(=O)C(Cl)=C1Nc1ccccc1
inactive: SK-MEL-2 melanoma 113% | EKVX NSCLC 114% | SN12C renal 109% | UO-31 renal 94.2% | ACHN renal 109% | CAKI-1 renal 106% | A498 renal 78.6% | CCRF-CEM leukemia 103% | MOLT-4 leukemia 114% | SR leukemia 111% | RPMI-8226 leukemia 107% | OVCAR-8 ovarian 103% | OVCAR-5 ovarian 112% | OVCAR-4 ovarian 115% | SK-OV-3 ovarian 108% | IGROV1 ovarian 110% | OVCAR-3 ovarian 119% | NCI/ADR-RES ovarian 102%

O=C(Nc1ccc(-n2cc(-c3ccncc3)c(-c3ccc(O)c(Cl)c3)n2)cc1)c1cc(C(F)(F)F)cc(C(F)(F)F)c1
inactive: SK-MEL-2 melanoma 68.8% | EKVX NSCLC 66.3% | SN12C renal 64.4% | UO-31 renal 50.8% | ACHN renal 54.2% | CAKI-1 renal 54.4% | A498 renal 76.7% | CCRF-CEM leukemia 31.1% | MOLT-4 leukemia 28.3% | SR leukemia 58.8% | RPMI-8226 leukemia 27.9% | OVCAR-8 ovarian 69.5% | OVCAR-5 ovarian 70.9% | OVCAR-4 ovarian 85.9% | SK-OV-3 ovarian 84% | IGROV1 ovarian 61.4% | OVCAR-3 ovarian 49.8% | NCI/ADR-RES ovarian 67.2%

O=C(Nc1cccc(-n2ccc3c(NC(=O)c4ccccc4)nccc32)c1)Nc1ccc(Cl)c(C(F)(F)F)c1
active: SK-MEL-2 melanoma -5.89% | CAKI-1 renal 7.43% | A498 renal -3.31% | CCRF-CEM leukemia 4.74% | SR leukemia -11.6% | RPMI-8226 leukemia -35% | OVCAR-8 ovarian 4.34% | SK-OV-3 ovarian 7.74% | OVCAR-3 ovarian -21.1% | NCI/ADR-RES ovarian -10.9%
inactive: EKVX NSCLC 32.8% | SN12C renal 19.2% | UO-31 renal 27.8% | ACHN renal 13.1% | MOLT-4 leukemia 12.8% | OVCAR-5 ovarian 27.6% | OVCAR-4 ovarian 73.7% | IGROV1 ovarian 16.7%

CN(C)c1ccc(/C=c2\s/c(=C\C(=O)C(C)(C)C)[nH]c2=O)cc1
inactive: SK-MEL-2 melanoma 102% | EKVX NSCLC 93.9% | SN12C renal 99% | UO-31 renal 92.5% | ACHN renal 100% | CAKI-1 renal 97.8% | A498 renal 105% | CCRF-CEM leukemia 101% | MOLT-4 leukemia 133% | SR leukemia 92.1% | RPMI-8226 leukemia 104% | OVCAR-8 ovarian 102% | OVCAR-5 ovarian 99.7% | OVCAR-4 ovarian 85.3% | SK-OV-3 ovarian 100% | IGROV1 ovarian 88.5% | OVCAR-3 ovarian 102% | HS 578T breast 103% | NCI/ADR-RES ovarian 103%

O=C1/C(=C/c2cccc3cnccc23)Cc2cc(F)ccc21
inactive: SK-MEL-2 melanoma 94.6% | EKVX NSCLC 91.2% | SN12C renal 94.6% | UO-31 renal 70.4% | ACHN renal 95.7% | CAKI-1 renal 84.5% | A498 renal 97.2% | CCRF-CEM leukemia 110% | MOLT-4 leukemia 82.1% | SR leukemia 84.6% | RPMI-8226 leukemia 85.9% | OVCAR-8 ovarian 96.1% | OVCAR-5 ovarian 108% | OVCAR-4 ovarian 77% | SK-OV-3 ovarian 76.9% | IGROV1 ovarian 85.9% | OVCAR-3 ovarian 109% | HS 578T breast 109% | NCI/ADR-RES ovarian 90.7%

O=C(O)c1cccc2oc(-c3ccccc3O)nc12
inactive: SK-MEL-2 melanoma 71.2% | EKVX NSCLC 45% | SN12C renal 57.5% | UO-31 renal 54.3% | ACHN renal 57.9% | CAKI-1 renal 42.3% | A498 renal 47.8% | CCRF-CEM leukemia 31.3% | MOLT-4 leukemia 66.4% | SR leukemia 47.6% | RPMI-8226 leukemia 50.4% | OVCAR-8 ovarian 31.9% | OVCAR-5 ovarian 74.7% | OVCAR-4 ovarian 20.8% | SK-OV-3 ovarian 58.4% | IGROV1 ovarian 60.5% | OVCAR-3 ovarian 15.5% | HS 578T breast 80.4% | NCI/ADR-RES ovarian 19.8%

O=C(NCCNc1nccc(-c2c(-c3cccc(O)c3)nc3sccn23)n1)c1ccc(N2CCOCC2)c(C(F)(F)F)c1
inactive: SK-MEL-2 melanoma 66.7% | EKVX NSCLC 74% | SN12C renal 76% | UO-31 renal 61.3% | ACHN renal 60.8% | CAKI-1 renal 66.9% | A498 renal 47.8% | CCRF-CEM leukemia 56.9% | MOLT-4 leukemia 57% | SR leukemia 76.1% | RPMI-8226 leukemia 58.8% | OVCAR-8 ovarian 72.8% | OVCAR-5 ovarian 91.2% | OVCAR-4 ovarian 105% | SK-OV-3 ovarian 66.4% | IGROV1 ovarian 54.3% | OVCAR-3 ovarian 89.1% | NCI/ADR-RES ovarian 95.4%

O=S(=O)(CCN1CCOCC1)Nc1cncc(-c2ccc3ncnc(Nc4ccc(F)c(Cl)c4)c3c2)c1
inactive: SK-MEL-2 melanoma 81.5% | EKVX NSCLC 44.7% | SN12C renal 66.7% | UO-31 renal 51.9% | ACHN renal 45.2% | CAKI-1 renal 72.3% | A498 renal 73.1% | CCRF-CEM leukemia 57.1% | MOLT-4 leukemia 71.7% | SR leukemia 90% | RPMI-8226 leukemia 82.4% | OVCAR-8 ovarian 72.8% | OVCAR-5 ovarian 69.3% | OVCAR-4 ovarian 82.2% | SK-OV-3 ovarian 33.5% | IGROV1 ovarian 10.8% | OVCAR-3 ovarian 50.6% | HS 578T breast 37% | NCI/ADR-RES ovarian 87.3%

COCCNC(C(=O)c1ccccc1)c1ccccc1 (stereo not given)
inactive: SK-MEL-2 melanoma 107% | EKVX NSCLC 99.2% | SN12C renal 100% | UO-31 renal 97.7% | ACHN renal 106% | CAKI-1 renal 102% | A498 renal 88.4% | CCRF-CEM leukemia 101% | MOLT-4 leukemia 98.6% | SR leukemia 109% | RPMI-8226 leukemia 98.4% | OVCAR-8 ovarian 97.7% | OVCAR-5 ovarian 95.1% | OVCAR-4 ovarian 105% | SK-OV-3 ovarian 101% | IGROV1 ovarian 102% | OVCAR-3 ovarian 104% | HS 578T breast 100% | NCI/ADR-RES ovarian 107%

O=C(Nc1ccc(-n2ccc3c(NC(=O)c4ccccc4)ncnc32)cc1)Nc1ccc(Cl)c(Cl)c1
active: UO-31 renal 9.15% | CCRF-CEM leukemia -10.2% | SR leukemia -6.07% | RPMI-8226 leukemia -1.3% | OVCAR-8 ovarian 0.377% | OVCAR-4 ovarian -74.1% | IGROV1 ovarian -2.23% | OVCAR-3 ovarian -67.1%
inactive: SK-MEL-2 melanoma 11.7% | EKVX NSCLC 27.3% | SN12C renal 15.8% | ACHN renal 27.8% | CAKI-1 renal 30.8% | A498 renal 90.5% | MOLT-4 leukemia 28.7% | OVCAR-5 ovarian 39.6% | SK-OV-3 ovarian 67.9% | NCI/ADR-RES ovarian 53.2%

CN1C(=O)C2(NN=C(c3cccc4ccccc34)S2)c2ccccc21 (stereo not given)
active: CCRF-CEM leukemia 9.4% | MOLT-4 leukemia 2.9%
inactive: SK-MEL-2 melanoma 37.1% | EKVX NSCLC 24% | SN12C renal 31.5% | UO-31 renal 18.5% | ACHN renal 30.5% | CAKI-1 renal 25.7% | A498 renal 47% | SR leukemia 28.5% | RPMI-8226 leukemia 18.2% | OVCAR-8 ovarian 26.2% | OVCAR-5 ovarian 50.2% | OVCAR-4 ovarian 20% | SK-OV-3 ovarian 26.5% | IGROV1 ovarian 39.4% | OVCAR-3 ovarian 40.2% | HS 578T breast 51.1% | NCI/ADR-RES ovarian 29%

O=C(Nc1ccc(-n2ccc3c(NC(=O)c4ccccc4)ncnc32)cc1)c1cccc(C(F)(F)F)c1
active: SR leukemia 2.8%
inactive: SK-MEL-2 melanoma 85.8% | EKVX NSCLC 63.5% | SN12C renal 60.7% | UO-31 renal 45.9% | ACHN renal 34% | CAKI-1 renal 27.9% | A498 renal 87.5% | CCRF-CEM leukemia 28.2% | MOLT-4 leukemia 19.7% | RPMI-8226 leukemia 20.1% | OVCAR-8 ovarian 40.9% | OVCAR-5 ovarian 62.3% | OVCAR-4 ovarian 97.1% | SK-OV-3 ovarian 61.2% | IGROV1 ovarian 43.1% | OVCAR-3 ovarian 54.4% | NCI/ADR-RES ovarian 50.7%

Nc1ncnc2c1ncn2C1OC(COC(c2ccccc2)(c2ccccc2)c2ccccc2)C(O)C1O (stereo not given)
inactive: SK-MEL-2 melanoma 87.7% | EKVX NSCLC 91.6% | SN12C renal 93.7% | UO-31 renal 80.5% | ACHN renal 47.9% | CAKI-1 renal 57.7% | A498 renal 103% | CCRF-CEM leukemia 46.1% | MOLT-4 leukemia 78.8% | SR leukemia 89.6% | RPMI-8226 leukemia 82.1% | OVCAR-8 ovarian 96.7% | OVCAR-5 ovarian 85.7% | OVCAR-4 ovarian 95.2% | SK-OV-3 ovarian 123% | IGROV1 ovarian 107% | OVCAR-3 ovarian 106% | HS 578T breast 84.1% | NCI/ADR-RES ovarian 89.2%

O=C(Nc1cccc(-n2ccc3c(NC(=O)c4ccccc4)nccc32)c1)c1cccc(C(F)(F)F)c1
active: CAKI-1 renal 9.21% | A498 renal 7.75% | CCRF-CEM leukemia 8.28% | SR leukemia 1.05% | RPMI-8226 leukemia -36.1% | OVCAR-8 ovarian 3.8% | OVCAR-3 ovarian -8.09% | NCI/ADR-RES ovarian -1.18%
inactive: SK-MEL-2 melanoma 18.8% | EKVX NSCLC 43.4% | SN12C renal 25% | UO-31 renal 22.4% | ACHN renal 24.7% | MOLT-4 leukemia 13.1% | OVCAR-5 ovarian 32.5% | OVCAR-4 ovarian 72.9% | SK-OV-3 ovarian 12.1% | IGROV1 ovarian 15.9%

O=C(Nc1ccc(-n2cc(-c3ccncc3)c(-c3ccc(O)c(Cl)c3)n2)cc1)Nc1ccc(Cl)c(C(F)(F)F)c1
inactive: EKVX NSCLC 19.5% | SN12C renal 19.1% | UO-31 renal 13.6% | ACHN renal 13.2% | A498 renal 63.5% | OVCAR-8 ovarian 15.2% | OVCAR-5 ovarian 43.4% | OVCAR-4 ovarian 42.2% | SK-OV-3 ovarian 32.6% | IGROV1 ovarian 22.8% | NCI/ADR-RES ovarian 17.9%
active: SK-MEL-2 melanoma -42.2% | CAKI-1 renal -3.83% | CCRF-CEM leukemia 7.92% | MOLT-4 leukemia 9.62% | SR leukemia 4.23% | RPMI-8226 leukemia -19.2% | OVCAR-3 ovarian 1.16%

O=[N+]([O-])c1cccc(C(c2ccccc2)c2ccccc2)c1
inactive: SK-MEL-2 melanoma 97.8% | EKVX NSCLC 79.1% | SN12C renal 98% | UO-31 renal 75.7% | ACHN renal 85.9% | CAKI-1 renal 56.8% | A498 renal 91% | CCRF-CEM leukemia 87.2% | MOLT-4 leukemia 83.3% | SR leukemia 78.3% | RPMI-8226 leukemia 82.9% | OVCAR-8 ovarian 98% | OVCAR-5 ovarian 85.6% | OVCAR-4 ovarian 98.2% | SK-OV-3 ovarian 95.6% | IGROV1 ovarian 84.5% | OVCAR-3 ovarian 98.3% | NCI/ADR-RES ovarian 95.8%
